Data on 17 molecules can be found in PubChem BioAssay (NCI).

Compounds without any hit were thinned out: in the full panel of roughly 79,000, 15% have a hit. Unmarked numbers belong to inactive results. Rule as the data show it: active = growth inhibition above about 70%; inactive = the rest.

The assay is described as follows: NCI Yeast Anticancer Drug Screen. Data for the rad50 strain (AID 155).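 Also: 0% = growth of vehicle-only cultures of the same strain.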 Conditions: S. cerevisiae rad50 strain growth inhibition; at 50.0 µM; hits give high values. In a few lines:
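Growth of the mutant yeast was measured after compound exposure and referenced to vehicle-treated cultures.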
For `Cc1onc(-c2c(F)cccc2Cl)c1-c1ncc(-c2ccc(Cl)cc2)o1`, the growth inhibition was 3.05%. As for `CSC1C(OC(=O)c2ccccc2)C(COC(=O)c2ccccc2)OC1n1cnc2ncnc(NC(=O)c3ccccc3)c21` (configuration not stated), the growth inhibition is 45.4%.

`CC(NN(C)C(=S)Nc1ccccc1)c1ccccn1` (configuration not stated): the growth inhibition is -6.7%.

For `CCOC(=O)C(=O)C(/C(=N/N(C)C)C(=O)Nc1ccc(C)cc1C)c1nc2ccccc2[nH]c1=O` (configuration not stated), the growth inhibition is -21.7%. The same measure for `CC(=O)c1ccc(N=C2C(=O)Nc3ccccc32)cc1`: 28.9%. The same measure for `O=[N+]([O-])c1ccc(-c2nc3ncncc3[nH]2)cc1`: 13.2%; for `Cc1cc(N=Nc2ccc(N(C)C)cc2)ccn1`: 21.6%. On to `C1CCC2(CC1)OCCS2`, for which the growth inhibition is 24.6%. The same measure for `O=C1NC2(CCCC2)C(=O)N2CCCC12` (configuration not stated): -8.65%; for `CN(C)/C=N/c1nc2ncn(CCOC(=O)c3ccccc3)c2c(=O)[nH]1`: -20.6%. In the case of `CN(C)/N=C\c1ccc(C(=O)O)cc1`, the growth inhibition is -4.35%. The same measure for `CCCCCC[n+]1ccc(C(=O)c2ccccc2)cc1`: 34.9%. As to `O=C1NNC2(C(=O)N1)c1ccccc1-c1ccccc12`, the growth inhibition is 8.5%.

For the molecule `O=C1NC(=O)C(c2ccc(C(=O)O)cc2)N1` (configuration not stated), the growth inhibition was -12.8%. The same measure for `CCCCCCCCOc1ccc(Cl)cc1`: -2.95%.

With `Cc1cccc2c1Oc1ccccc1C2NC(=O)OCCc1ccccc1` (configuration not stated), the growth inhibition is -14.3%.

As for `COc1ccc(C(=O)c2cc(S(=O)(=O)O)c(OC)cc2O)c(O)c1`, the growth inhibition is -32.8%.
